Screening results from PubChem.
Shown are actives, neighbours in structure and some others; about 4.5% of the full set was active somewhere.
ssDAF-12 act: activates DAF-12 receptor from parasite S. stercoralis; AID 652126; activation, % at 6.8 µM; 1% of 370,000 active; HEK293 ssDAF-12/GRIP1 lit1-tk-luc reporter, luminescence; % of 3 µM dafachronic acid response;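 active = activation above the mean over all tested compounds plus 3 SD, cut at about 0.9% in these data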;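 note: 0% = DMSO-only wells and 100% = 3 µM delta7-dafachronic acid wells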
hcDAF12 agonist: activators of H. contortus DAF-12 nuclear receptor. 1.4% of 370,000 active. HEK293 hcDAF-12 lit1-tk-luc reporter, luminescence; 0% DMSO, 100% Δ7-dafachronic acid. activation, % at 6.8 µM;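 active = activation above the mean of all tested compounds plus 3 SD, cut at about 5.5% in these data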;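 note: 100% = response to 3 µM Δ7-dafachronic acid high control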
DAX1 inh-1: inhibits human nuclear receptor DAX1; 0.99% of 340,000 active; HEK293 Gal4-DAX1 luciferase reporter, luminescence; inhibition, % at 6.75 µM; AID 504766; P51843;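 active = inhibition above the mean over all tested compounds plus 3 SD, cut at about 4.2% in these data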;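 note: 0% = DAX1-transfected cells with DMSO and 100% = empty-vector control cells with DMSO; inhibition shows as a rise in luminescence from relieved DAX1 repression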
Target sequence (P51843 207-470 limits assumed): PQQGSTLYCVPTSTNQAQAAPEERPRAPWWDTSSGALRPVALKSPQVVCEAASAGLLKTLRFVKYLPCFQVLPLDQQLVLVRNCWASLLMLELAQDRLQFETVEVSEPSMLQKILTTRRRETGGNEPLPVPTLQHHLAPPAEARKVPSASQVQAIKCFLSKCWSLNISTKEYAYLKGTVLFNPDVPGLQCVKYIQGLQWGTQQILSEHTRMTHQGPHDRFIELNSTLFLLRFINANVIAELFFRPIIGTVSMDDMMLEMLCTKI
DAX1 inh-2: blocks DAX1 repression of SF-1 activated StAR promoter. HEK293T StAR-luciferase reporter, SF-1/DAX-1 repression relief. inhibition, % at 6.8 µM. 1.1% of 370,000 active. AID 652010;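 active = inhibition above the mean over all tested compounds plus 3 SD, cut at about 3.6% in these data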;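 note: 0% = DAX-1 cells with DMSO and 100% = cells lacking DAX-1 with DMSO; higher inhibition means more luminescence from relief of DAX-1 repression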
hgDAF12 agonist: agonists of H. glycines DAF-12 nuclear receptor; activation, % at 6.8 µM; HEK293 GAL4-hgDAF12 UAS-luciferase reporter, agonist luminescence; normalized to butyrate control; 1.8% of 370,000 active;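 active = activation above a cutoff set at the mean of all screened compounds plus 3 SD, cut at about 10% in these data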;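 note: 0% = DMSO wells and 100% = sodium butyrate wells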
FXN GAA850 act: activators of GAA850 frataxin (FXN) promoter. HEK293 lucGAA850 FXN promoter luciferase reporter, 24 h; percent of 10 µM SAHA response. activation, % at 6 µM. 0.56% of 360,000 active. AID 540364;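 active = activation above the average of all compounds screened plus 3 SD, cutoff fixed separately per campaign, cut at about 7.5% in these data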;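 note: 0% = DMSO wells and 100% = 10 µM SAHA wells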
GAA30 counter: counter-screen for GAA850 frataxin promoter activators: GAA30 promoter activation; shares compounds with FXN GAA850 act; HEK293 lucGAA30 FXN promoter luciferase, 24 h; DMSO = 0%, 5 µM ipriflavone = 100%; activation, % at 6 µM; 66% of 1,900 active; AID 588350;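 active = mean activation above the mean of solvent-only control wells plus 3 SD, cut at about 22% in these data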;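 note: counterscreen of GAA850 promoter hits where activity marks nonselective or luminescence artifacts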
GAA850 confirm: confirmation of GAA850 frataxin (FXN) promoter activators; 86% of 1,900 active; activation, % at 6 µM; shares compounds with FXN GAA850 act; AID 588351; HEK293 lucGAA850 FXN promoter luciferase reporter, 24 h; 100% = activation by SAHA;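 active = mean activation above a set limit taken from the primary screen, cut at about 8% in these data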;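 note: 0% = DMSO wells and 100% = 10 µM SAHA wells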
Active calls of the source: *; / = no result shown.

SMILES	ssDAF-12 act	hcDAF12 agonist	DAX1 inh-1	DAX1 inh-2	hgDAF12 agonist	FXN GAA850 act	GAA30 counter	GAA850 confirm
COc1ccccc1C(=O)Nc1ccc(C(=O)/C=C/c2cccs2)cc1	-1	-3	1	0	0	8.5*	22*	13*
N#CCn1cnc2sc(-c3ccccc3)cc2c1=O	-1	0	-1	0	4	9.2*	76*	28*
CC1Cc2ccccc2N1C(=O)COc1ccc2c(c1)OCO2 (stereo unspecified)	-1	2	1	2	2	8.0*	79*	24*
FC(F)(F)c1ccccc1NC(=S)OC1CCC12CCC(c1ccccc1)CC2 (stereo unspecified)	-1	0	/	-1	3	/	/	/
C/C(=N\NC(=O)c1cc(O)cc(O)c1)c1ccc(NC(=O)Cc2ccccc2)cc1	0	3	3	3	9	5	/	/
Cc1nc(SCC(N)=O)[nH]c(=O)c1C	-1	-1	/	/	1	/	/	/
CSc1cccc(NC(=S)N(CCC(C)C)C(C)c2ccncc2)c1 (stereo unspecified)	-1	0	4.7*	0	3	2	/	/
O=C(OCCN1CCN(C2CN(Cc3cn(Cc4ccccc4F)nn3)S(=O)(=O)C2)CC1)c1cc2ccccc2o1 (stereo unspecified)	-1	-2	/	0	3	/	/	/
CCN(C(=O)COC(=O)c1cc(-c2ccccc2)nc2c1c(C)nn2-c1ccccc1)C1CCS(=O)(=O)C1 (stereo unspecified)	-1	0	0	-1	0	2	/	/
CC(=O)Oc1ccc(Cl)cc1/C=C/c1cc(OC(C)=O)c2ccccc2n1	0	4	/	0	8	/	/	/
O=C1CC(N2CCCC2)=NC(=O)N1c1ccc(Br)cc1	-1	0	/	1	2	/	/	/
CCCC[C@@H]1C(=O)N2N=Cc3cscc3[C@H]2N2N=Cc3cscc3[C@@H]12	-1	-1	/	0	5	/	/	/
O=C(Nc1nc2ncccn2c1-c1ccc(C(F)(F)F)cc1)c1ccc(F)cc1	-1	-1	/	-1	0	/	/	/
COc1ccccc1-c1ccc2c(c1)C(C)(Cc1ccc(F)c(Cl)c1)C(=O)N2 (stereo unspecified)	-1	-3	/	-1	0	13*	9	8.5*
COc1ccc(C(=O)N/N=C/c2ccc(OC)c(CN3CCCc4ccccc43)c2)cc1	-1	1	-1	0	5	9.3*	20	7
CC(C)OCC1CO1 (stereo unspecified)	0	-1	0	1	0	1	/	/
O=C(c1ccccc1)c1c[nH]c2ccccc12	-1	1	2	0	4	2	/	/
CC(=O)NCCC(=O)Nc1nc2c(ccc3ccccc32)s1	-1	1	1	0	1	3	/	/
N#Cc1ccc(NC(=O)OC2CC3CC2[C@H]2CCCCN2C3)cc1 (stereo partly specified)	0	-2	/	1	-2	/	/	/
O=C(CCc1ccccc1-c1ccccc1CCNC(=O)COCc1ccccc1)NCc1ccccc1	-1	-1	/	-1	4	/	/	/
Cc1nnc(SCc2cccc3ccccc23)s1	-1	2	7.0*	1	3	7.6*	80*	29*
N#C/C(=C\C=C\c1ccccc1[N+](=O)[O-])C(=O)NC1CCCCC1	/	/	2	/	/	14*	-34	18*
Cc1c(CCC(=O)NC2CC2)c(=O)oc2cc(O)ccc12	-1	-1	1	1	0	15*	20	11*
CCOC(=O)c1ccc(N=c2sc(C(=O)OC)cc(=O)n2Cc2ccco2)cc1	-1	-1	1	1	0	15*	7	35*
C[C@H]1[C@@H](NC(=O)C#Cc2ccccc2)CC[C@@]23CCCN2C(=O)CCC[C@@H]13	-2	-1	/	/	-3	/	/	/
SMILES	ssDAF-12 act	hcDAF12 agonist	DAX1 inh-1	DAX1 inh-2	hgDAF12 agonist	FXN GAA850 act	GAA30 counter	GAA850 confirm
CCCNC(=O)c1ccccc1NC(=O)c1ccccc1N(C)S(=O)(=O)c1ccc(C)cc1	-1	-1	0	0	-2	8.1*	2	11*
Clc1ccc(-c2nnc(-c3ccco3)o2)cc1	-1	2	2	2	6	12*	108*	41*
Cc1cc(NC(=O)NC2(C(F)(F)F)Oc3ccc(Cl)cc3O2)no1 (stereo unspecified)	/	/	-1	/	/	18*	30*	15*
CCCCS/C(N)=N/N=C/c1ccccc1O	0	3	1	2	8	7.7*	110*	28*
O=C(c1ccccc1)n1ccc2ccc(-c3ccc4ccn(Cc5ccccc5)c4c3)cc21	0	2	/	-1	11*	/	/	/
O=S(=O)([N-]c1nc2ccccc2nc1-[n+]1ccccc1)c1ccccc1	-1	-2	0	0	0	-2	/	/
CC[C@H]1C=C[C@@H](C(=O)NS(=O)(=O)c2ccc(C)cc2)N(C(C)=O)C1	-1	-1	/	-1	-2	/	/	/
CCOc1ccc(C2C(C(=O)c3ccc(C)o3)=C(O)C(=O)N2c2nc(C)c(C(=O)OC)s2)cc1 (stereo unspecified)	-1	1	0	2	1	7.6*	33*	18*
CCCCC1O[C@@H](C)[C@@H]2CN3CCc4c([nH]c5ccccc45)[C@@H]3C[C@@H]2N1C (stereo partly specified)	0	1	/	1	0	/	/	/
COc1ccccc1/C=C/CN1CCOCC1	/	/	0	/	/	1	/	/
CCOC(=O)c1cccc(-c2cc(C(C)=O)c3n(c2=O)CCC3)c1	-1	-1	/	0	0	/	/	/
Cc1ccc(NC(=O)c2ccc([N+](=O)[O-])o2)cc1C	-1	-1	-1	-3	-6	7.7*	56*	35*
O=C1C(=Cc2ccccn2)CCc2ccccc21	-1	1	2	1	10	7.8*	103*	31*
